12-LOX inh: blocks human arachidonate 12S-lipoxygenase; 580,000 compounds, 1.1% hits; Potency, µM (series often up to 108 µM), without a hit: top-dose activity change, negative = inhibition, most hits filed as inhibitors; P18054; purified 12hLO, xylenol orange hydroperoxide absorbance; further: potency means the concentration at half of the fitted maximal effect
Target sequence (P18054 whole entry, looked up): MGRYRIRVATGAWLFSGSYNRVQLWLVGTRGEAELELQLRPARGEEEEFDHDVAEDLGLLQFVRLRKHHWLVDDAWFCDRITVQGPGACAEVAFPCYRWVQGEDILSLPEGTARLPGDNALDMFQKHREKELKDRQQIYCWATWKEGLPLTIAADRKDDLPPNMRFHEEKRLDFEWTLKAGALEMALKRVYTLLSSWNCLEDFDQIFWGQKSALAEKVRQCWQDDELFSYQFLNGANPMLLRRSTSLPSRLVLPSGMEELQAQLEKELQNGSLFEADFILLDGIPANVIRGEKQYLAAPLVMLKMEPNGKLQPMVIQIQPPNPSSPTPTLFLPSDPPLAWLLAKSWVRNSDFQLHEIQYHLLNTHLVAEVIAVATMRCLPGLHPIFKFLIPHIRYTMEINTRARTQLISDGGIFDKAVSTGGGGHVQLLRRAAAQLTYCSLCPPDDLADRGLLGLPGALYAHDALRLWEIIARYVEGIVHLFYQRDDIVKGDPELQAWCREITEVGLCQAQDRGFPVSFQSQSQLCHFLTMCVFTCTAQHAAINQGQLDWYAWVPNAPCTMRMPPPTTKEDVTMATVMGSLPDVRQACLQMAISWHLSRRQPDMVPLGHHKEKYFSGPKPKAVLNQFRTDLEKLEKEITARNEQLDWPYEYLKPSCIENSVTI
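Purified human 12hLO (150 nM final) in 25 mM Hepes, 0.01% Triton X-100, pH 7.0 was preincubated 15 min at room temperature with compound. Then 40 uM arachidonic acid was added, 30 min. Hydroperoxide was read by Fe-XO absorbance ratio 573/405 nm.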
HT1080 IDH1KD tx: kills HT-1080 cells with IDH1 knockdown. Potency, µM (highest dose often 46.1 µM), without a hit: at the highest dose activity, negative = toxicity, hits mostly cytotoxic. HT-1080 IDH1 knockdown viability, ATP luminescence, 48 h. 360,000 compounds, 2% hits;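 further: potency means the concentration at half of the fitted maximal effect; 0% = DMSO wells and -100% = cell-free medium wells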
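% activity derives from luminescence (CellTiter-Glo), normalised to DMSO and no-cell wells. HT-1080-IDH1KD cells, 750/well, had 48 h compound exposure at 37 °C.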
DT40 TDP1 no CPT: qHTS for Inhibitors of human tyrosyl-DNA phosphodiesterase 1 (TDP1): qHTS in cells in absence of CPT. DT40 Tdp1-/- hTDP1 cells, no CPT, ATP luminescence, 48 h. Potency, µM (series often up to 46.2 µM), without a hit: at the top dose activity change, negative = growth inhibition, actives largely listed as inhibitors. 420,000 compounds, 15% hits; further: potency means the concentration at half of the fitted maximal effect; nearly all actives have a fitted effect of over 55% in size
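Cells were dispensed at 400 per well, compounds added by pin tool, plates incubated ≥48 hr at 37 °C, then CellTiter-Glo added for 30 min at room temperature before luminescence reading. Line: DT40 Tdp1-/- complemented with hTDP1; camptothecin omitted.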
HT1080-NT tox: kills 2HG-producing HT-1080-NT fibrosarcoma cells | 360,000 compounds, 1.6% hits | HT-1080-NT fibrosarcoma viability, CellTiter-Glo ATP luminescence, 48 h | AID 686970 | Potency, µM (top dose mostly 46.1 µM), inactives show at the top dose activity, negative = less viability, usual class: cytotoxic;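 further: NT is the 2HG producing partner of a matched IDH1 knockdown line; potency means the concentration at half of the fitted maximal effect; 0% = DMSO-treated cells and -100% = media-only wells without cells; nearly all actives have a fitted effect of over 55% in size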
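Toxicity toward the 2HG-producing NT line was scored as %Activity, normalised to DMSO and no-cell wells, from CellTiter-Glo luminescence after 48 hours' treatment.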
TDP1 cell CPT: DT40-hTDP1 cell growth loss with CPT. chicken DT40 Tdp1-/-;hTDP1 cells + 20 nM CPT, ATP luminescence, 48 h. Potency, µM (top dose mostly 46.2 µM), without a hit: at the top dose activity change, negative = growth inhibition, most hits filed as inhibitors. 420,000 compounds, 12% hits; further: potency means the concentration at half of the fitted maximal effect; nearly all actives have a fitted effect of over 55% in size
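Chicken DT40 Tdp1-/- cells complemented with human TDP1, 400 cells/well, exposed to compounds plus 20 nM camptothecin for at least 48 h at 37 C; viability read as ATP content by CellTiter-Glo luminescence.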
IL1B secr inh: inflammasome signaling inhibition, IL-1 beta readout | THP-1 LPS/ATP IL-1B secretion, AlphaLISA, 16 h; hits give low values | activity change, % at 57.5 µM | 360,000 compounds, 4.7% hits; in the data active means activity change below about -50%; inconclusive means mostly about -30% to -49%
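Secreted IL-1B measured by AlphaLISA bead assay after 16 h compound exposure of THP-1 cells; compounds (final up to 57.5 uM) added 1 h before LPS (250 ng/mL) and ATP (1.25 mM) stimulation; lower signal means less secretion.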
An asterisk follows results filed as active; i = inactive; ? = inconclusive; . = no result given; [ ] = dose if it differs, or a comment. Shown is part of a subset that was picked to be rich in hits. Unless noted, the call rests on the fitted dose curve; in most records, active means well fitted curve in the direction sought with a large enough effect; inconclusive means small, poorly fitted or top-dose-only effect, or another doubt; inactive means no such curve, though single readings can be large; an effect the other way counts as inactive or inconclusive. Unless noted, on the % scale 0 is the no-effect control and ±100 the full control effect.

SMILES	12-LOX inh	HT1080 IDH1KD tx	DT40 TDP1 no CPT	HT1080-NT tox	TDP1 cell CPT	IL1B secr inh
CCn1c(NC(=O)c2oc3ccccc3c2CSC)nc2ccccc21	-1.7%	.	.	.	.	.
COc1ccc(C(C(=O)NCc2ccccc2)N(C(=O)c2snc(C(N)=O)c2N)c2ccccc2OC)cc1OC (stereo unspecified)	4.9%	-9.1%	?	-7.0%	?	0.0
CCc1cccc(C)c1NC(=O)c1cc(C)nc2ccccc12	81.3%	.	.	.	.	.
O=C(C1CCCN(Cc2ccccc2[N+](=O)[O-])C1)N1CCCCC1 (stereo unspecified)	2µM*	0.0%	-28.6%	13.7%	-29.4%	26.5
Cc1ccc(S(=O)(=O)N2[C@@H](c3ccccc3F)C(C(=O)O)=CC[C@H]2c2cccc(Cl)c2)cc1	-21.3%	4.0%	2.4%	-2.1%	-5.8%	3.9
Cn1cccc1C(=O)N1CCC2(CC1)CCN(C(c1ccccc1)c1ccccc1)CC2	4.3%[57.4 µM]	.	14.6µM*	.	?	.
C1=Cc2ccccc2/C1=C\c1cc[cH-]c1.[Fe+2].c1cc[cH-]c1	.	.	?	.	11.2µM*	.
CCOC(=O)c1cc(-c2ccc(C)cc2)n(CCC(=O)Nc2ccc(C(C)C)cc2)c1C	-11.7%	.	5.17µM*	.	5.17µM*	.
COCCn1c(SCC(=O)N2CCC(C)CC2)nc2ccccc2c1=O	-21.5%	2.2%	?	8.1%	?	9.0
CN(Cc1ccc(C(F)(F)F)cc1)C(=O)c1ccc(CNC(N)=O)cc1	-27.1%	.	.	.	.	.
CC(C)CCN(C)C1CCN(C(=O)Nc2ccc(Cl)cc2)CC1	-7.3%	.	.	.	.	.
O=C(CN1CCN(c2cccc(C(F)(F)F)c2)CC1)NCc1ccccc1	0.0%	-12.7%	?	-3.2%	-9.2%	-55.2*
CC(=O)N1CCc2cc(S(=O)(=O)N3CCc4ccccc4C3)ccc21	-11.6%	-21.0%	?	-23.5%	?	27.1
CC(=O)OC(COC1CC2CCC1(C)C2(C)C)C[N+]1(C)CCCCC1 (stereo unspecified)	12.6µM*	.	.	.	.	.
CCN1CCN(c2ncnc3c2cnn3-c2cccc(C)c2)CC1	-10.9%	.	?	.	23.1µM*	.
Cn1cccc1C(=O)N1CCC2(CC1)CCN(c1ccccn1)CC2	-1.5%[57.4 µM]	.	14.6µM*	.	?	.
CCOCCCNC(=O)C(c1ccccc1)N(Cc1ccc2c(c1)OCO2)C(=O)c1ccccc1O (stereo unspecified)	8.4%	12.6%	-21.9%	5.0%	4.5%	-8.6
c1ccc(-c2cc(-c3nc(-c4ccccn4)no3)c3ccccc3n2)cc1	7.8%	13.2%	8.2µM*	1.4%	9.2µM*	-15.2
CN(C(=O)c1cc(F)ccc1Cl)C1CCc2nn(C)c(=O)n2CC1 (stereo unspecified)	12.3%	.	.	.	.	.
CC(=O)c1cccc2c(O)c(C3=Nc4ccccc4C3=O)[nH]c12	-3.6%	?	14.6µM*	-23.5%	18.4µM*	-18.3
CCOc1ccc(NC(=O)CCc2c(C)nc3c4c(C)cc(C)nc4nn3c2C)cc1	0.5%	.	-12.3%	.	8.4%	.
COc1ccc(-c2nnc(SCC(=O)c3[nH]c(C)c(C(C)=O)c3C)o2)cc1	0.0%	-11.0%	18.4µM*	-7.5%	13µM*	49.2
Cc1ccc(N=C2C(=O)Nc3ccccc32)cc1C	0.0%	7.2%	6.8%	0.9%	7.8%	-8.5
Cc1cccc(C(=O)N2CCCCCNC(=O)[C@H]3C[C@H](C(=O)N4CCc5ccccc5C4)C[C@H]32)c1	3.6%	.	.	.	.	.
COc1ccc2c(c1)C1C=CCC1C(c1cc3c(cc1Br)OCO3)N2 (stereo unspecified)	-15.4%	10µM*	18.4µM*	10µM*	?	7.4
SMILES	12-LOX inh	HT1080 IDH1KD tx	DT40 TDP1 no CPT	HT1080-NT tox	TDP1 cell CPT	IL1B secr inh
COc1cc2oc(=O)c(CC(=O)NCc3ccc(F)cc3)c(C)c2cc1OC	-4.5%	.	.	.	.	.
Cc1cc(-c2nsc(=O)o2)c(S(C)(=O)=O)s1	8.91µM*	-4.9%	16.4µM*	-2.0%	20.6µM*	0.0
COC(=O)C1(C)CCc2c(ccc3ccccc23)C1=O (stereo unspecified)	-6.1%	9.0%	-25.3%	2.2%	-21.0%	43.8
O=C(Cc1ccccc1Cl)N1CCCC(n2cc(-c3nc(-c4ccccc4)no3)nn2)C1 (stereo unspecified)	-0.4%	.	.	.	.	.
O=C(C[C@H]1C/C=C\CC[C@H](Cc2ccc(F)cc2)C(=O)OC[C@@H]2CCCN2C1=O)N[C@H](CO)Cc1ccccc1	-2.7%	-1.2%	?	-0.3%	25.9µM*	-13.4
O=C(NC1CC1)C1CCN(Cc2ccc(Cl)cc2)CC1	-12.6%	.	.	.	.	.
O=C(C[n+]1cc(-c2ccccc2)n2c1CCC2)N1c2ccccc2Sc2ccccc21	?	-22.5%	2.59µM*	0.5%	5.17µM*	i
CCn1c2ccccc2c2nc3cc(C(=O)O)ccc3nc21	-27.6%	?	-26.3%	?	12.1%	-55.6*
Cc1cc(NC(=O)Cn2c(=O)oc3cc(S(=O)(=O)N4CCCC4)ccc32)ccc1Br	4.0%	.	14.6µM*	.	20.6µM*	.
Cn1c(NC(=O)C[n+]2cc(-c3ccc(Cl)cc3)n3c2CCC3)cc(=O)n(C)c1=O	-14.8%	12.4%	?	?	-25.5%	10.1
O=C(/C=C/c1ccc(Cl)cc1Cl)N1CCN(c2ccccc2[N+](=O)[O-])CC1	5.3%	-28.1%	?	-14.7%	7.4%	-60.4*
CCN(C(=O)Cn1c(=O)n(Cc2ccccc2)c(=O)c2ccccc21)c1cccc(C)c1	-5.1%	-3.0%	?	-7.4%	-11.0%	-23.7
NC(=O)c1ccccc1OCC(=O)N1CCc2ccccc2C1	-0.7%	-2.8%	13µM*	-2.9%	?	10.5
CC(C)CN1C=C2C(=O)C(C)(OC(=O)CCc3ccccc3)C(=O)C=C2C=C1c1ccc(C#N)cc1 (stereo unspecified)	?	2.6%	18.4µM*	-1.3%	20.6µM*	-1.7
O=C(NC(c1ccccc1)c1ccccc1)C1CC1c1ccccc1 (stereo unspecified)	-9.3%	.	.	.	.	.
O=C(CNC(=O)c1ccco1)OCC(=O)c1ccc(Cl)cc1	0.6%	5.4%	3.6%	-2.2%	6.6%	22.8
Cc1ccc(SCc2nc(-c3ccc(C(=O)NCC(C)c4ccccc4)cc3)oc2C)cc1 (stereo unspecified)	?	.	6.51µM*	.	8.2µM*	.
CCN1CCN(C(=O)NC2CC(=O)N(c3ccc(OC)cc3)C2)CC1 (stereo unspecified)	-1.7%	18.6%	16.5%	?	15.4%	-68.9*
Brc1ccc(-c2nnc(-c3ccccc3)c(N3CCSCC3)n2)cc1	0.0%	-9.8%	25.9µM*	-12.5%	?	-0.7
Fc1cccc(-c2cnc(Nc3cnccn3)c3c2CCO3)c1	42.9%[176 µM]	.	.	.	.	.

High-throughput results deposited in PubChem by National Center for Advancing Translational Sciences (NCATS).
